“And” between values parts separate entries of the source, which are not always exact repeats. Identical values can stand only once. Results filed as inconclusive are left out. Values without a mark were called inactive. The source made the active and inactive calls. Calls follow the shape of the dose curve; as a rule, active = well fitted activation curve with a large enough effect in the repeat runs; inconclusive = weak or mixed curves; inactive = flat fitted curve, though single readings scatter.
Assay: A CellTox Green Cytotoxicity Assay to monitor cytotoxicity in HepG2 cells - 24 hour (AID 1224878); also: nearly all actives have a fitted effect of over 45% in size
Conditions: CellTox Green fluorescence; series mostly up to 76.8 µM; cytotoxicity: at the top concentration
Excerpt: National Center for Advancing Translational Sciences [NCATS]
NIH Chemical Genomics Center [NCGC]
U.S. Environmental Protection Agency [EPA]
National Institutes of Environmental Health Sciences [NIEHS]
National Toxicology Program [NTP]
Cell-based models are critical for drug discovery. Determining the natural cytotoxic effects resulting from test compounds is an essential research activity. A CellTox Green Cytotoxicity Assay to monitor cytotoxicity in real time of continues cell culture during 40 hours of the compound treatment was used to screen Tox21 10K library compounds in HepG2 cells. CellTox Green Cytotoxicity Assay is a nonlytic, homogeneous, biofluorescent method to measure cytotoxicity in cell culture after experimental manipulation. The assay system uses a proprietary asymmetric cyanine dye that is excluded from viable cells but preferentially stains the dead cell's DNA. […] Viable cells produce no appreciable increases in fluorescence. Therefore, the fluorescence signal produced by the binding interaction with dead cell DNA is proportional to cytotoxicity.
The mixture of HepG2 cell suspension and reagents were dispensed at 600cells/6 ul/well in 1536-well tissue culture treated black solid bottom plates using a Multidrop dispenser. After the assay plates were incubated at a 37 C/5% CO2 incubator for 5 hours, 23 nL of compounds dissolved in DMSO, positive and negative controls was transferred to the assay plate by a pintool work station. The plates were incubated at 37 C for 40 hours. The fluorescence intensity were measured at 0h, 8h, 16h, 24h, 32h and 40h time points using ViewLux plate reader during compound treatment.
% is scaled to controls: 0 for no effect and ±100 for the full control effect; potency is read from the fitted curve at half-maximal effect.

Compound | cytotoxicity | Potency
CCCCn1cc[n+](C)c1 (tested in a mixture with another compound) | -0.157% | 
c1csc(-c2ccc(-c3cccs3)s2)c1 | -11.8% | 
CCC1(CC)C(=O)N=C(O)NC1=O | -11.3% | 
O=C1C[C@@H]2OCC=C3CN4CC[C@]56c7ccccc7N1[C@H]5[C@H]2[C@H]3C[C@H]46 | 10.8% [at 35.3 µM] | 
Cc1ccn2nc(S(=O)(=O)Nc3c(F)cccc3F)nc2n1 | -11.2% | 
Cc1cnc2c(C(=O)O)c(Cl)ccc2c1 | 7.24% | 
O=[N+]([O-])c1cc(C(F)(F)F)c(Cl)c([N+](=O)[O-])c1Nc1ncc(C(F)(F)F)cc1Cl |  | 12.3 µM (active)
CCC(OC(C)=O)C(CC(C)NC)(c1ccccc1)c1ccccc1 (stereo not given) |  | 55.4 µM (active)
CNC(=O)/C=C(\C)OP(=O)(OC)OC | 3.38% | 
O.O.O.O=C([O-])[C@H]([O-])[C@@H]([O-])C(=O)[O-].O=C([O-])[C@H]([O-])[C@@H]([O-])C(=O)[O-].[K+].[K+].[Sb+3].[Sb+3] | 6.89% | 
CCN(CC)CCN1C(=O)CN=C(c2ccccc2F)c2cc(Cl)ccc21 | -1.41% [at 35.3 µM] | 
CCCCc1ccccc1 | 0.545% | 
C=CCBr | 1.43% | 
COP(=S)(NC(C)C)Oc1ccc(C)cc1[N+](=O)[O-] (stereo not given) | -11.8% | 
Nc1nc(N)c(N)c(N)n1 |  | 55.2 µM (active)
CC(C)=CCN1CC[C@@]2(C)c3cc(O)ccc3C[C@@H]1[C@@H]2C | 4.41% | 
CCc1cccc(C)c1N(C(=O)CCl)[C@@H](C)COC |  | 49 µM (active)
NC1CCC(CC2CCC(N)CC2)CC1 (stereo not given) | -3.21% | 
CNC(=O)CSP(=O)(OC)OC | -0.989% | 
COC(=O)N(OC)c1ccccc1COc1ccn(-c2ccc(Cl)cc2)n1 | -10.3% | 

Compound | cytotoxicity | Potency
O=C1C(Cl)=C(Cl)C(=O)C(Cl)=C1Cl |  | 24.5 µM (active) and 17.4 µM (active)
CC(C)C(Br)C(=O)NC(N)=O (stereo not given) | 6.32% [at 35.3 µM] | 
COC(=O)/C=C(\C)OP(=O)(OC)OC | 8.7% | 
O=P(Cl)(Cl)Cl | 2.96% | 
[Cl-].[Cl-].[Cl-].[Yb+3] | -14.7% | 
O.O.O.O.O.O.O.O=S(=O)([O-])[O-].[Co+2] | -0.809% | 
CC(=O)[O-].CC(=O)[O-].CC(=O)[O-].[Sb+3] | -19.2% [at 2.72 µM] | 
COC(=O)c1ccccc1S(=O)(=O)NC(=O)Nc1nc(C)nc(OC)n1 | -0.399% | 
Nc1ccccc1-c1ccccc1 | 5.69% | 
C=C(C)C(=O)[O][Sn]([CH2]CCC)([CH2]CCC)[CH2]CCC |  | 0.616 µM (active)
O=c1[nH]c(Cl)c(Cl)cc1Cl | 1.09% | 
COCCC#N | -4.51% | 
O.O.O.O.O.O.O=S(=O)([O-])[O-].[Ni+2] | -20.6% [at 35.3 µM] | 
FC(F)C(F)(F)OCC(Cn1cncn1)c1ccc(Cl)cc1Cl (stereo not given) |  | 48.7 µM (active)
CN1CCc2cc(Cl)c(O)cc2[C@H]2c3ccccc3CC[C@@H]21 | -2.36% [at 35.3 µM] | 
CCOC(=O)CCN(SN(C)C(=O)Oc1cccc2c1OC(C)(C)C2)C(C)C | 6.39% | 
Cc1ccc([N+](=O)[O-])[c]2c1[O][Hg]2 |  | 2.68 µM (active)
[O-][Cl+3]([O-])([O-])O | -15.3% | 
O=C(CCCCl)c1ccc(F)cc1 | 8.98% [at 35.3 µM] | 
CSC1=N[C@@](C)(c2ccccc2)C(=O)N1Nc1ccccc1 | -0.495% | 

From PubChem BioAssay (Tox21)
